Each structure is given as a SMILES string. About 5,500 (1.4%) of roughly 400,000 compounds were called active. Entries that show only a call come without a potency. Not shown: some 9% with an inconclusive outcome. This is one part of a sample in which actives are shown more often than they occur. Calls follow the shape of the dose curve; as a rule, active = well fitted cell-killing curve with a large enough effect; inconclusive = small, poorly fitted or top-dose-only effect, or effect the other way; inactive = flat fitted curve, though single readings scatter.
Potency is read from the fitted curve at half-maximal effect.

This experiment is described as follows: qHTS assay for MDR1-selective chemotherapeutics: Primary screen using the parental adenocarcinoma cell KB-3-1. Also: nearly all actives have a fitted effect of over 60% in size. Particulars: KB-3-1 viability, CellTiter-Glo ATP luminescence, 72 h; series mostly up to 46.1 µM. The essentials:
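Parental KB-3-1 adenocarcinoma cells in phenol-red-free DMEM with 10% FBS were pin-treated with compounds at several concentrations, incubated 72 h at 37 °C, and viability read by CellTiter-Glo luminescence; concentration-effect curves were fitted after normalization.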
In the case of `OCc1cnc(SCc2ccc(F)cc2)n1Cc1ccc(F)cc1`, the Potency result was “inactive”.

As for `Cc1cc(Cl)ccc1NC(=S)N1CCC(C(N)=O)(N2CCCCC2)CC1`, the Potency entry was “inactive”.

Turning to `CCn1c(C)c(C)c2cc(C(=O)N3CCN(c4cccc(C)c4C)CC3)ccc21`, the Potency entry was “inactive”.

Turning to `Cn1ccc2cc(S(=O)(=O)N3CCCC(C(=O)NCc4ccccc4F)C3)ccc21` (configuration not stated), the Potency result was “inactive”.

As to `CCOc1ccc(CC(=O)NCCc2csc3nc(-c4ccccc4F)nn23)cc1`, the Potency result is “inactive”.

For `Cc1cccc(-c2ncc(CN3CCC(CO)(CCCc4ccccc4)CC3)cn2)c1`, the Potency result is “inactive”.

Take `Cc1ccc2c(c1)C1CN(C)CCC1N2C(=O)c1ccccc1NS(=O)(=O)c1ccc(F)cc1C` (configuration not stated): the Potency result was “inactive”.

Consider `CCOC(=O)c1c(-c2ccc(OC)cc2)oc2ccc(OCc3ccc(C(=O)OC)cc3)cc12`, for which the Potency result was “inactive”.

`CCN(CCCNC(=O)CSc1cc(=O)n(C)c2cc(Cl)ccc12)c1cccc(C)c1`: the Potency entry is “inactive”.

With `CCc1nc(N2CCN(C(C)=O)CC2)c2c3c(sc2n1)CCCC3`, the Potency entry is “inactive”.

Turning to `COc1cccc(Cn2c(SCc3ccc(C(=O)N4CCC(C)CC4)cc3)nc3ccncc32)c1`, the Potency entry is “inactive”.

Consider `Cc1ccc(O)c(/C=N/NC(=O)COc2ccc3c(C)cc(=O)oc3c2)c1`, for which the Potency was 18.4 µM (active).

In the case of `Cc1cccc(CNS(=O)(=O)c2ccc(-c3cnc(C4CC4)o3)cc2)c1`, the Potency result is “inactive”.

`Cc1ccc(Cc2cnc(NC(=O)/C(C#N)=C/c3ccc(-c4cccc([N+](=O)[O-])c4)o3)s2)cc1`: the Potency was 14.6 µM (active).

Turning to `O=C(c1ccc(C(F)(F)F)cc1)N1CCC(=O)N([C@H](COCc2ccccc2)Cc2ccccc2)CC1`, the Potency result was “inactive”.

`CCOC(=O)c1c(NC(=O)CSc2cn(CCNC(=O)c3cccc(C(F)(F)F)c3)c3ccccc23)sc2c1CCC2`: the Potency entry is “inactive”.

As for `COc1ccccc1OCCCn1c(-c2ccc(Cl)cc2)nc2ccccc2c1=O`, the Potency entry was “inactive”.

For `CCN(CC)CCNC(=O)c1ccc(NS(=O)(=O)c2ccc3c(c2)OCCO3)cc1`, the Potency result is “inactive”.

`COc1cc(NC(=O)c2ccccc2)c(OC)cc1NC(=O)Cc1ccccc1`: the Potency result was “inactive”.

As for `Cc1ccc(CN2CCC(CNC(=O)c3cnn(-c4ccc(C)cc4)c3C3CCN(C(=O)OC(C)(C)C)CC3)CC2)cc1`, the Potency was 16.4 µM (active).

Consider `Cc1cccc(N2CCN(C(=O)c3cc4c(=O)oc5ccccc5c4s3)CC2C)c1` (configuration not stated), for which the Potency entry was “inactive”.

Regarding `O=[N+]([O-])c1ccc(NS(=O)(=O)c2ccccc2)c(Cl)c1`, the Potency was 16.4 µM (active).

Consider `O=C(O)COc1ccc(/C=N/O)cc1Br`, for which the Potency entry was “inactive”.

Turning to `CN(N=O)c1ccc(C=C2c3ccccc3-c3ccccc32)cc1`, the Potency entry is “inactive”.

In the case of `O=C(NNC(=S)NC(=O)c1cn(-c2ccccc2)nc1-c1ccccc1)c1ccncc1`, the Potency was 8.2 µM (active).

For the molecule `Cc1ccc(-c2ccc(CN3C(C(C)C)C(=O)N(Cc4cn(CCC5OCCO5)nn4)CCS3(=O)=O)cc2)cc1` (configuration not stated), the Potency is 18.4 µM (active).

As to `COc1cc2c(=O)c(S(=O)(=O)c3ccc(C(C)C)cc3)cn(Cc3ccccc3C)c2cc1OC`, the Potency entry was “inactive”.

For the origin of these results see PubChem BioAssay AID1347075 (National Center for Advancing Translational Sciences (NCATS), 2019).
